Experimental data taken from PubChem BioAssay AID493034 (The Scripps Research Institute Molecular Screening Center, 2011).
In all, about 2,400 compounds went through this assay and about 2,200 (92%) were called active.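 How the source made its calls: active means mean inhibition over triplicate runs exceeds the cutoff derived for the earlier primary screen (cut at about 25% in these data); inactive means the rest.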 So high a share suggests a set chosen from earlier hits. This is one part of the list.

target: Platelet-activating factor acetylhydrolase IB subunit alpha2 (Homo sapiens) (UniProt P68402); assay: PAFAH1B2 inhibitors, confirmation, biochemical, fluorescence polarization, FP-rhodamine probe, triplicate (AID 493034); conditions: recombinant PAFAH1B2, FP-rhodamine probe fluorescence polarization; at 3.39 µM; hits give high values;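 further: 0% = enzyme with DMSO and 100% = wells lacking PAFAH1B2 protein; inhibitors lower polarization by leaving the probe unbound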
Sequence (P68402 whole entry, looked up): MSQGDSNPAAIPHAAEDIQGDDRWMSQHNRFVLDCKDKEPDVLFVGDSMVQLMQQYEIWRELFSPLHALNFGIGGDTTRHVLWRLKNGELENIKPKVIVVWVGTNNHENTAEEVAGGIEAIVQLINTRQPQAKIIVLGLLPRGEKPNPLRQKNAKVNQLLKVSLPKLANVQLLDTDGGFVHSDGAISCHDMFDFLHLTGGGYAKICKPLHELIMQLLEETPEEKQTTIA

inhibition, active:
CC(=O)NC(Cc1c[nH]c2ccccc12)C(=O)OCC(=O)N1CCN(S(=O)(=O)c2ccc(Cl)cc2)CC1 (centres undefined) 84.9%
S=c1[nH]cnc2sc(-c3ccccc3)cc12 37.9%
CCCC(=O)Nc1sc(-c2ccccc2)c(-c2ccccc2)c1C(=O)O 43.5%
CCC(Sc1nc(-c2cccc(OC)c2)c(C#N)c(=O)[nH]1)C(=O)Nc1nnc(C(C)C)s1 (centres undefined) 34.6%
COc1ccc(S(=O)(=O)Nc2ccc3c(c2)CC(=O)N([C@@H](C)CO)C[C@@H](C)[C@@H](CN(C)Cc2ccccc2)O3)cc1 26.1%
O=C(O)c1[nH]c2ccc(Cl)cc2c1CCN1C(=O)c2ccccc2C1=O 79.2%
O=c1[nH]c2ccc(S(=O)(=O)Nc3ccc(Cl)cc3)cc2o1 41.7%
Nc1nc(-c2ccccc2)cs1 35.5%
O=C(COC(=O)C12CC3CC(CC(Br)(C3)C1)C2)Nc1c(F)cccc1F 35.8%
Nc1nc(-c2cccc(F)c2)cs1 36.3%
Cc1ccc(Sc2ccc(/C=C3/C(=O)NN(c4ccccc4)C3=O)o2)cc1 73.8%
O=C(O)CN1C(=O)/C(=C\c2cccc(OCc3ccc(Cl)cc3)c2)SC1=S 68.2%
Cc1occc1C(=O)O/N=C(\N)c1ccc(Cl)cc1 27.4%
N#Cc1c(NC(=O)C2CC=CCC2C(=O)O)sc2c1CCCCCC2 (centres undefined) 41.1%
COc1ccc(NC(=O)Nc2cccc3c2O[C@H](CN(C)C(=O)Nc2ccc(C(F)(F)F)cc2)[C@@H](C)CN([C@H](C)CO)C3=O)cc1 56.9%
Cc1ccccc1S(=O)(=O)N1[C@@H](c2ccc(Br)cc2)C(C(=O)O)=CC[C@H]1c1ccc(Cl)cc1 83.2%
O=C(O)c1cc(NS(=O)(=O)c2ccc3ccccc3c2)ccc1O 35.9%
CC(C)(C)C1CCC2(CC1)C(C#N)=C(SCC(=O)Nc1ccccc1)NC(=O)C2C#N (centres undefined) 55%
O=C1C(=O)C(c2ccccc2)C(=O)C1c1ccccc1 (centres undefined) 25.4%
O=C(O)CN1C(=O)C2C3CC(C2C1=O)C1C(c2ccc(F)cc2)c2sc(=O)[nH]c2SC31 (centres undefined) 54.6%
O=C(NNC(=S)NC(=O)C12CC3CC(CC(C3)C1)C2)c1ccncc1 38.2%
COc1cc(/C=C2\SC(=S)N(CC(=O)O)C2=O)ccc1OS(=O)(=O)c1ccc(C)cc1 38.1%
CC1CCN(S(=O)(=O)c2ccc(NC(=O)CSc3nnnn3C)cc2)CC1 33.1%
O=C(Nc1ccccc1Cl)Oc1ccc(-c2ccccc2)cc1 53.8%
O=C(CN1CCN(S(=O)(=O)c2ccc(Cl)cc2)CC1)c1ccc(O)c(O)c1 33.2%
O=C(CCN1C(=O)/C(=C/c2ccccc2F)SC1=S)N[C@@H](CO)Cc1ccccc1 60.2%
COc1cc(/C=C2\SC(=S)N(CCCCC(=O)O)C2=O)ccc1OS(=O)(=O)c1ccc(C)cc1 30.5%
O=C(Nc1ccc(N2CCOCC2)cc1)C1(c2ccc(Cl)cc2)CCC1 78.4%
O=C(NNS(=O)(=O)c1ccc(Cl)cc1)c1cc(-c2ccccc2)nc2ccccc12 54.4%
CC(Oc1ccc2c(-c3ccccc3)cc(=O)oc2c1)C(=O)NC(Cc1c[nH]c2ccccc12)C(=O)O (centres undefined) 59%
O=C(O)c1ccn2c(C(=O)c3ccccc3)c(-c3ccccc3)cc2c1 27.1%
CCCCNC(=O)Oc1ccc(C(=O)N2c3ccccc3NC(=O)C2C)cc1 (centres undefined) 41.2%
NC(=NCCc1ccc(Cl)cc1)NS(=O)(=O)c1ccc(F)cc1 50.7%
Cc1ccc(CN=C2NC(=O)C(CC(=O)NCCc3ccccc3)S2)cc1 (centres undefined) 51.6%
Cc1ccc(S(=O)(=O)N2[C@@H](c3ccc(C(C)(C)C)cc3)C(C(=O)O)=CC[C@H]2c2ccc(C(C)C)cc2)cc1 89.3%
CC1(C)Cc2ccccc2C2=C(C(=O)N3CCCCCC3)C(=O)C(=O)N21 64.2%
CC(Sc1ccc(Br)cc1)C(N)=O (centres undefined) 27.6%
Cc1ccc(NS(=O)(=O)c2cc([N+](=O)[O-])ccc2NNC(=S)Nc2cccc(Cl)c2)c(C)c1 30.2%
COc1ccc(N2CCN(C(=O)CCNC(=O)c3ccc(C(C)(C)C)cc3)CC2)cc1 62.3%
CCOc1cc(/C=C(/C#N)c2ccc(Cl)cc2)cc(Cl)c1OCC(=O)O 42.5%
O=C(N/N=C/c1cc([N+](=O)[O-])ccc1O)NC12CC3CC(CC(C3)C1)C2 79.6%
C/C(CC(C)(C)C1CCCCC1)=N\NC(N)=S 30.1%
Oc1[nH]c2ccc(Br)cc2c1N=Nc1nn[nH]n1 69.4%
CC(/C=C1\SC(=S)N(NS(=O)(=O)c2ccccc2)C1=O)=C\c1ccccc1 39.6%
CCc1ccc(-c2nc(CSCC(=O)N3CCN(c4ccccn4)CC3)c(C)o2)cc1 53%
Cc1ccc(S(=O)(=O)n2ccc3c(OCCOCCSCC(NC(=O)OC(C)(C)C)C(=O)O)cccc32)cc1 (centres undefined) 85.8%
CCCCOc1ccc(CNC(=O)NS(=O)(=O)c2ccc(OCC(C)C)cc2)cc1 57.7%
O=C(O)c1[nH]c2ccccc2c1C(c1cc(Br)ccc1O)c1c(C(=O)O)[nH]c2ccccc12 89.5%
O=C(C[C@@H]1C/C=C\C[C@@H](Cc2ccc(F)cc2)C(=O)OC[C@@H]2CCCN2C1=O)NCCO 26.9%

inhibition, inactive:
O=C(NCc1n[nH]c(=S)n1-c1ccc(Br)cc1)c1ccc(S(=O)(=O)N2CCCCC2)cc1 23.9%
O=C1C(c2ccccc2)NC(=S)N1C1CCCCC1 (centres undefined) 20.2%
Cc1ccc(CNC(=O)Nc2ccc(Cl)cc2)cc1 1.92%
O=S(=O)(NCc1ccc(Cl)cc1)c1ccc(Cl)nc1 22.4%
O=C(COC(=O)C12CC3CC(CC(C3)C1)C2)NNC(=O)c1ccccc1 21.4%
O=C(NCC(c1ccco1)N1CCCCC1)c1ccc(COc2ccc(Cl)cc2)cc1 (centres undefined) 20%
Cc1ccccc1C(=O)N1CCN(c2ccc(NC(=O)CSc3ccc(Cl)cc3)cc2)CC1 23.5%
CC(NC(=O)CN(C)S(=O)(=O)c1cccc2nsnc12)c1ccccc1 (centres undefined) 22.2%
O=C(COC(=O)C1(c2ccc(F)cc2)CCCC1)N1CCN(C(=O)c2ccco2)CC1 20.3%
C=CCNC(=O)C1CCN(S(=O)(=O)c2ccc(Br)cc2)CC1 23.8%
Clc1ccc(OCCSCc2nc3ccccc3[nH]2)cc1 22.6%
CCOC(=O)c1sc(N(Cc2ccccc2)C(=O)COC(=O)c2ccccc2O)nc1C 1.5%
Cc1ccc(S(=O)(=O)N2[C@@H](c3ccccc3)C(C(=O)O)=CC[C@H]2c2cccc(C)c2)cc1 21.1%
N#C/C(=C\c1cc2c(cc1Br)OCO2)c1ccc(C(=O)O)cc1 23.6%
CC(=O)N1CCOc2ccc(S(=O)(=O)NCCc3ccc(C)cc3)cc21 23.7%
COc1ccccc1CNC(=O)COC(=O)c1ccc(C(=O)c2ccccc2)cc1 3.07%
CCCCNC(=O)c1cccc(S(=O)(=O)N2CC3(C)CC2CC(C)(C)C3)c1 (centres undefined) 19.5%
CN(C(=O)COC(=O)c1ccc(Cl)c(S(=O)(=O)NCc2ccccc2)c1)C1CCS(=O)(=O)C1 (centres undefined) 19.1%
Cc1ccc(COc2ccc(/C=N/O)cc2)cc1 22.1%
O=C(CCc1ccc(O)cc1)c1c(O)cc(O)cc1O 22.2%
CCN(Cc1ccccc1)C(=O)COC(=O)c1cc(S(=O)(=O)Nc2ccccc2OC)ccc1O 23.2%
Cc1ccc(S(=O)(=O)N2CCCCC2)cc1C(=O)OCC(=O)N1c2ccccc2NC(=O)C1(C)C 23.6%
CCCCc1cc(=O)oc2cc(C)cc(OCC(=O)NC(Cc3ccc(Cl)cc3)C(=O)O)c12 (centres undefined) 22.2%
O=C(Oc1ccc(-c2ccccc2)cc1)c1ccco1 23.7%
CC(NC(=O)c1ccc([N+](=O)[O-])o1)C12CC3CC(CC(C3)C1)C2 (centres undefined) 18%
C=CCn1c(-c2cccn(Cc3ccc(Cl)cc3)c2=O)n[nH]c1=S 22.8%
CC(Sc1ccc(Cl)cc1)C(=O)Nc1ccc(S(=O)(=O)N2CCOCC2)cc1 (centres undefined) 20%
COc1ccc([N+](=O)[O-])cc1N(CC(=O)NCCSc1ccc(C)cc1)S(C)(=O)=O 22.5%
O=c1[nH]c(CSc2nc3ccccc3s2)nc2ccccc12 16.8%
O=C1N[C@@H](Cc2c[nH]c3ccccc23)COC(=O)[C@@H](Cc2ccc(F)cc2)CC/C=C/C[C@@H]1CC(=O)N(CCO)Cc1ccccc1 21.5%
CC(C)(C)c1ccc(C2=CC(c3ccccc3F)n3ncnc3N2)cc1 (centres undefined) 15.1%
CC1CCCC(NC(=O)c2cccc(S(=O)(=O)NCc3ccccc3)c2)C1C (centres undefined) 18.3%
Nc1n[nH]c2c1C1(CCCCC1)Cc1ccccc1-2 22%
CCCCCCCCN1[C@@H](CC(=O)O)c2ccc(C(F)(F)F)cc2S1(=O)=O 21.7%
CCNC(=S)NNC(=O)c1cc(-c2cccc(C)c2)nc2ccccc12 14.3%
N#CC1=C(N)c2ccccc2CC12CCCCC2 17.4%
O=C(C[C@H]1C/C=C/CC[C@H](Cc2ccc(F)cc2)C(=O)O[C@H](c2ccccc2)CNC1=O)NCCO 23.6%
CCc1ccc2nc3sc(C(=O)Nc4nnc(CC)s4)c(N)c3cc2c1 19.1%
CN(Cc1cccs1)C(=O)CCNS(=O)(=O)c1ccc(Br)cc1 21.4%
CCN(CC)CCN(C(=O)c1ccc(S(=O)(=O)N(CC)c2ccccc2)cc1)c1nc2c(OC)ccc(OC)c2s1 16.4%
